This is a sample that favours compounds with a hit; in the whole collection about 9.4% have one here.
ALDH1A1 block = qHTS Assay for Inhibitors of Aldehyde Dehydrogenase 1 (ALDH1A1). Aldehyde dehydrogenase 1A1 (Homo sapiens), P00352. Purified ALDH1A1, NADH fluorescence, propionaldehyde substrate. Potency, µM (top dose mostly 75.3 µM), inactives show top-dose activity, negative = inhibition, actives largely listed as inhibitors. 220,000 compounds, 7.3% hits; active means well fitted inhibition curve with a large enough effect, not every such curve was filed as active; inconclusive means small, poorly fitted or top-dose-only effect, or another doubt; inactive means no such curve, though single readings can be large or run the other way;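 further: potency means the concentration at half of the fitted maximal effect; plate controls were no enzyme wells and a reference inhibitor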
IMPase Li inh = qHTS Assay for Identifying the Cell-Membrane Permeable IMPase Inhibitors: Potentiation with Lithium. CHO-M1 cells, IP1 TR-FRET (IP-One), carbachol + lithium. 210,000 compounds, 0.35% hits. AID 1457, 2008. Potency, µM (titrated, usually from 59.4 µM), for the others: at the highest dose activity, negative = IMPase inhibition, most hits filed as inhibitors;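 further: IP1 builds up when IMPase is blocked and the TR-FRET signal falls; potency means the concentration at half of the fitted maximal effect; plate controls were basal vehicle for no effect and high inhibitor control for full effect; nearly all actives have a fitted effect of over 50% in size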
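Lithium-sensitised IP1 accumulation assay; M1-expressing CHO cells treated 30 min at 37C with compound. Competitive antibody detection by time-resolved FRET followed a 10 min room-temperature lysis step.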
HPGD block = qHTS Assay for Inhibitors of HPGD (15-Hydroxyprostaglandin Dehydrogenase). AID 894, 2007. 150,000 compounds, 4.3% hits. Potency, µM, for inactives: at the top dose activity change, negative = inhibition, most hits filed as inhibitors. purified HPGD, NADH fluorescence kinetic, PGE2 substrate; active means well fitted inhibition curve with a large enough effect, not every such curve was filed as active; inconclusive means small, poorly fitted or top-dose-only effect, or another doubt; inactive means no such curve, though single readings can be large or run the other way; further: potency means the concentration at half of the fitted maximal effect; on the % scale 0 is the no-effect control and ±100 the full control effect
Target sequence (P15428 whole entry, looked up): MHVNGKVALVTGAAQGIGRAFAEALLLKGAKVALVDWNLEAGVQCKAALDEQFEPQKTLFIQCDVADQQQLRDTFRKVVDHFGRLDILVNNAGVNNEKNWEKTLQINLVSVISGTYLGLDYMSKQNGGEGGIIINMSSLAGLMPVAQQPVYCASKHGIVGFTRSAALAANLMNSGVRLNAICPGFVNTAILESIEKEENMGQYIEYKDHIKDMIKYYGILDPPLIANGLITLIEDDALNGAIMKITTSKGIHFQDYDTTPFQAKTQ
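20 nM HPGD preincubated 15 min at room temperature with compound in 50 mM Tris-HCl pH 8, 0.01% Tween 20. Started with 1 mM NAD+ and 30 uM prostaglandin E2; NADH fluorescence (360/450 nm) read 5 times over 30-s intervals, last minus first.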
HttQ103 aggreg = qHTS Multiplex Assay to Identify Dual Action Probes in a Cell Model of Huntington: Aggregate Formation (GFP) | 220,000 compounds, 1.1% hits | PC12 HttQ103-GFP aggregates, Acumen cytometry, 40 h | Potency, µM (series often up to 46.1 µM), for the others: top-dose activity change, negative = inhibition, actives largely listed as inhibitors; further: potency means the concentration at half of the fitted maximal effect; on the % scale 0 is the no-effect control and ±100 the full control effect; nearly all actives have a fitted effect of over 60% in size
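Quantitative HTS on tebufenozide-induced (100 nM) PC12 cells stably expressing polyQ103 Huntingtin exon 1–GFP. Reduction of bright GFP aggregates, detected by laser scanning cytometry after lysis, identified actives across the titration.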
HTT cytoprotect = qHTS Multiplex Assay to Identify Dual Action Probes in a Cell Model of Huntington: Cytoprotection (ATP) | PC12 HTT-Q103 induced, cytoprotection, ATP luminescence, 40 h | Potency, µM (series often up to 56.4 µM), for inactives: cytoprotection (ATP increase), most hits filed as activators | 230,000 compounds, 0.14% hits; further: potency means the concentration at half of the fitted maximal effect; % of control where 0% means no effect; nearly all actives have a fitted effect of over 45% in size
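PC12 cells stably carrying ecdysone-inducible Htt exon 1 (Q103)–GFP were induced with 100 nM tebufenozide (final) alongside library compounds in a dose series. Cytoprotection was scored as retained ATP by ATPlite luminescence.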
IMPase cell inh = qHTS Assay for Identifying the Cell-Membrane Permeable IMPase Inhibitors. CHO-M1 cells, IP1 accumulation, HTRF TR-FRET ratio. Inositol monophosphatase 1 (Rattus norvegicus), P97697. inhibition (IP1 accumulation), % at 46.1 µM. 120,000 tested, under 10 active; active means well fitted curve in the direction sought with a large enough effect in the signal ratio, not every such curve was filed as active; inconclusive means small, poorly fitted or top-dose-only effect, or a change in a side signal; inactive means no such curve, though single readings can be large or run the other way; the % refers to the signal ratio;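 further: cells stimulated with carbachol in lithium chloride buffer; plate controls were DMSO basal wells for no effect and reference inhibitor wells for full effect; higher means more IMPase inhibition seen as more IP1 and lower FRET ratio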
Target sequence (P97697 whole entry, looked up): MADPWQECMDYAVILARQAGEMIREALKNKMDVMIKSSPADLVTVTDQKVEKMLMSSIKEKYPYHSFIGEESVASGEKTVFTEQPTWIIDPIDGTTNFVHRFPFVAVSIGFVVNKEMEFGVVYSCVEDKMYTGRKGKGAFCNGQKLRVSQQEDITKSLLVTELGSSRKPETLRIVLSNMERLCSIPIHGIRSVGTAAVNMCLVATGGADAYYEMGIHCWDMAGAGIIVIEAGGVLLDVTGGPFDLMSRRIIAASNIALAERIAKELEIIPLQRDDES
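In this qHTS, compounds (final up to 46 uM) act on CHO-M1 cells that are then activated through the M1 receptor with carbachol, in pH 7.4 buffer containing 50 mM LiCl, for 30 min. IP1 accumulation is quantified by the IP-One immunoassay.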
* = called active by the depositor; ? = inconclusive; . = no result shown; ! = not confirmed by another sample; [ ] = dose if it differs, or a comment. Unless noted, the call rests on the fitted dose curve; in most records, active means well fitted curve in the direction sought with a large enough effect; inconclusive means small, poorly fitted or top-dose-only effect, or another doubt; inactive means no such curve, though single readings can be large; an effect the other way counts as inactive or inconclusive.

SMILES	ALDH1A1 block	IMPase Li inh	HPGD block	HttQ103 aggreg	HTT cytoprotect	IMPase cell inh
O=C(O)c1cc(NN=Nc2cccc([N+](=O)[O-])c2)cc([N+](=O)[O-])c1	20µM*	.	.	-4%[9.22 µM]	-3%[10 µM]	.
COCCNC(=O)CSc1nc(-c2ccc(F)cc2)[nH]c1-c1ccc(Cl)cc1	.	.	.	.	.	-2
CC(C)c1ccc2c(c1)C1(NN=C(c3ccccc3)S1)C(=O)N2 (configuration not stated)	?	16%	-24%	?	44%[10 µM]	?
O=c1cc(CN2CCN(c3ccccc3F)CC2)c2cc(O)c(-c3ccccc3)cc2o1	28µM*	-10%	-23%	27%	.	.
COc1ccccc1OCCC(=O)NCc1ccc2c(c1)OCO2	4%	4%	.	5%	-14%	.
CCOc1ccc(NC2SC(=O)N(Cc3ccccc3)C2=O)cc1 (configuration not stated)	.	.	.	.	.	-4
COc1c(O)cc(O)cc1O	5%	9%	-7%	.	6%	.
CCCn1c(/N=C/c2c[nH]c3ccccc23)nc2ccccc21	?	4%[38.3 µM]	-8%	-12%	-8%	4
CCCCOc1ccc(C(=O)CCN2CCOCC2)cc1	0.28µM*	4%	.	18%	-6%	.
CCOc1ccc(N2CSC3=C(C#N)C(c4ccco4)CC(=O)N3C2)cc1 (configuration not stated)	4.5µM*	?	10µM*	15%	-8%	1
N[C@@H](CO)C(=O)O	1%	12%	-2%	.	?	-4
Nc1ccc(N=Nc2c(S(=O)(=O)O)cc3ccccc3c2S(=O)(=O)O)cc1	11%[13.5 µM]	-6%	-8%	.	-2%[10 µM]	.
CCOC(=O)C1=C(C)NC(=O)NC1c1ccc(-c2ccc(Cl)cc2)o1 (configuration not stated)	6%	12%	.	-13%[9.22 µM]	19%[10 µM]	.
CCn1c(SCC(=O)Nc2ccc(C(C)=O)cc2)nc2nc3c(cc2c1=O)COC(C)(C)C3	.	.	.	-13%[9.22 µM]	-11%[10 µM]	.
COc1cc(-c2ccccc2)nc2ccccc12	-1%	21%	28µM*	-29%	-12%[10 µM]	22
Clc1ccc(CSc2nnc(-c3ccncc3)o2)cc1	3%	5%[38.3 µM]	-8%	10µM*	-1%	3
CC1CN=C(N(C(=O)Nc2ccccc2)c2ccc(S(=O)(=O)N3CCOCC3)cc2)S1 (configuration not stated)	11%	34%[38.3 µM]	20µM*	-30%	1%[1.9 µM]	-1
CC1Cc2ccccc2N1C(=O)CSc1nnnn1C (configuration not stated)	-4%	26%[38.3 µM]	3%	15%[9.22 µM]	-15%	-6
Cc1nn(-c2ccc(Cl)cc2)c2sc(C(=O)c3c(N)n(C)c(=O)n(C)c3=O)cc12	?	13µM*	?	-7%	-16%	-2
CNC(=O)c1ccccc1	-4%	9%	-7%	.	2%	.
COc1ccc(C=O)cc1COc1ccc(C)cc1[N+](=O)[O-]	10µM*	8%[38.3 µM]	-23%	16%	-35%	4
Cn1cc(C(=O)[C@@H]2CCc3[nH]cnc3C2)c2ccccc21	.	.	.	4%	9%	.
COC(=O)C(N)Cc1ccc(O)cc1 (configuration not stated)	9%	5%[38.3 µM]	7%	18%	10%	6
O=C(NC(=S)Nc1cccc(NC(=O)c2ccccc2Cl)c1)c1cccs1	4.5µM*	-6%	-9%	2%	4%[10 µM]	.
CCCCn1c(N)c(N(CC)C(=O)CSc2nnnn2-c2cc(C)ccc2C)c(=O)[nH]c1=O	11µM*	6%	.	12%	-34%	.
SMILES	ALDH1A1 block	IMPase Li inh	HPGD block	HttQ103 aggreg	HTT cytoprotect	IMPase cell inh
CC(C)c1ccc(NC(=O)C(c2ccccc2)N2CCN(C(=O)c3ccco3)CC2)cc1 (configuration not stated)	13µM*	3%[38.3 µM]	-17%	?	-54%	11
CN(C)c1ncc2nc(-c3ccc(F)cc3)c(=O)n(-c3ccccc3)c2n1	?	-30%	.	.	-53%	.
Cc1nn(-c2ccc(Cl)cc2)c2sc(C(=O)N3CCN(C(=O)c4ccco4)CC3)cc12	3%	3%[38.3 µM]	-13%	12%	?	-5
COc1ccccc1CN(C)CC(=O)Nc1ccccc1-c1ccccc1	?	9%	.	-27%	-36%	.
COc1cc(-n2c(C)nc3cc(C(=O)N4CCOCC4)ccc32)cc(OC)c1OC	2%	3%[38.3 µM]	32µM*	14%	-9%	5
O=S(=O)(N/N=C/c1ccc(N2CCOCC2)cc1)c1ccccc1	10µM*	20%	.	?	-28%[10 µM]	.
S=c1[nH]nc(-c2ccco2)n1/N=C/c1cccc(Cl)c1Cl	-4%	-10%	2µM*	5%	-9%[10 µM]	.
Cc1cc(C)cc(NC(=O)CN2CCN(c3ncccn3)CC2)c1	?	-5%[38.3 µM]	-14%	1%[9.22 µM]	5%	5
COCCNCC(=O)NCC12CC3CC(CC(C3)C1)C2	28µM*	-3%[38.3 µM]	-6%	-12%[9.22 µM]	3%	0
C[C@@H]1Cc2ccccc2N1NC(=O)c1ccc(Cl)c(S(N)=O)c1 (some centres not stated)	7.9µM*	5%	-1%	?	-42%[17.1 µM]	4[20.6 µM]
COc1ccc(O[C@H]2C=C[C@@H](c3ccccc3)O[C@@H]2COC(=O)CC/C(C)=N/OC[C@@H](O)[C@H]2O[C@@H]3OC(C)(C)O[C@@H]3[C@H]2O)cc1	-1%	8%	-9%	9%	.	.
O=C(c1ccc(S(=O)(=O)Nc2ccccc2)cc1)N1CCOCC1	4%	-3%[38.3 µM]	-9%	-16%	0%[10 µM]	2
C/C(=N\Nc1nc2ccccc2s1)c1cccs1	5%	-4%	14µM*	-6%	-31%[10 µM]	.
CC(C)C(=O)N[C@@H]1CCCN1C(=O)/C=C\c1ccccc1	-1%[13.5 µM]	.	.	.	1%[10 µM]	.

Source: PubChem BioAssay
